# System: SRPK2
# Conditions: concentration: 1 μM, replicates: in singlicate; n = 1
# 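Also: KINOMEscan kinase panel screen.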
row,Structure (SMILES),%Inh [%]
1,COC(=O)c1c(-c2ccccc2)c2cc(Cl)ccc2c(=O)n1Cc1ccc(S(C)(=O)=O)cc1,6
2,FC(F)(F)c1ccc(-c2cc(-c3c[nH]nc3-c3ccccn3)ccn2)cc1 [GW599550],13
3,COc1ccc(NC(=O)c2ccc(-c3cc(-c4nnc(C)o4)ccc3C)cc2)cc1 [GW595885],0
4,Cl.Cl.c1ccc(-c2cc3ccncc3cc2OC2CCNCC2)cc1 [GSK1122999],0
5,CS(=O)(=O)CCNCc1nc(-c2ccc3ncnc(Nc4ccc(OCc5cccc(F)c5)c(Cl)c4)c3c2)cs1.Cl [GW583340],0
6,Cn1ccc2ncnc(Oc3ccc(NC(=O)Nc4cccnc4)c(Cl)c3)c21,0
7,Fc1cccc(COc2ccc(Nc3ncnc4sc(-c5ccc[nH]5)cc34)cc2Cl)c1 [GW707818],3
8,Cl.Cn1ccc(-c2cccc(Nc3ccnc4cc(-c5nccs5)ccc34)c2)n1 [GW525701],51
9,CS(=O)(=O)CCNCc1ccc(-c2ccc3ncnc(Nc4ccc(OCc5ccccc5)c(Cl)c4)c3c2)o1.Cl [GW574783],0
10,COc1ccc(Nc2nccc(N3CCC(NC(=O)Nc4ccc5c(c4)OCO5)C3)n2)cc1 (stereo not drawn) [GSK1379745],3
11,Fc1cccc(COc2ccc(Nc3ncnc4nn5ccccc5c34)cc2Cl)c1 [GW689066],30
12,Cc1ccc(O)cc1Nc1cc(C(F)(F)F)nc2ccc(-c3ccncc3)cc12 [GW630823],0
13,Cl.Fc1ccccc1COc1ccc(Nc2ncnc3ccc(-c4nnc(C(F)(F)F)o4)cc23)cc1Cl [GW424170],3
14,Clc1ccc(-c2cc(-c3c[nH]nc3-c3ccccn3)ccn2)cc1 [GW681251],0
15,C[C@H]1CC[C@@H](C(=O)Nc2ccccc2)CN1c1cc(-c2ccc3c(N)n[nH]c3c2)nc(N)n1 [GSK2283293],0
16,Oc1ccc2ncnc(Nc3ccc(OCc4ccccc4)cc3)c2c1 [GI262866],0
17,N#Cc1ccc(Oc2ccc(Nc3ncnc4cc[nH]c34)cc2Cl)cc1,0
18,CC(C)(C)c1ccc(-n2cnc3c(N)ncnc32)cc1 [SKF-97263],0
19,Cc1ccc(C)c(NC(=O)NCCNc2ccnc(Nc3ccc(F)cc3)n2)c1 [GSK1379878],0
20,CCn1c(-c2ccncc2)nc2cnccc21 [SB-735216],24
21,COc1ccc(NC(=O)Nc2ccc(C)c(-c3ccc(C(=O)Nc4ccncc4)cc3)c2)cc1 [GSK1398475],0
22,Clc1cc(Nc2ncnc3cc[nH]c23)ccc1OCc1ccccn1,0

# System: SRPK3
# Conditions: concentration: 1 μM, replicates: in singlicate; n = 1
row,Structure (SMILES),%Inh [%]
1,CN1CCC(n2cnc(-c3ccc(F)cc3)c2-c2ccnc(NC3CCNCC3)n2)CC1 [SB-229482],16
2,COc1cc2ncnc(Nc3ccc(OCc4ccccc4Br)c(Cl)c3)c2cc1OC.Cl [GI261590],5
3,CC(=O)Nc1n[nH]c2ncc(-c3ccccc3)cc12 [SB-548492],20
4,CNc1nccc(-c2c(-c3ccc(F)cc3)ncn2C2CCN(C)CC2)n1 [SB-222903],0
5,O=C(Nc1ccccc1F)NC1CCN(c2ccnc(Nc3ccc(F)cc3)n2)C1 (stereo not drawn) [GSK1379722],3
6,O=C(NCCCN1CCCC1=O)c1cnc(NCc2cc(Cl)ccc2Cl)nc1NC1CCNCC1,4
7,O=c1cc(N2CCOCC2)nc2n(Cc3cccc(Cl)c3)ccn12 [GSK2296823],51
8,Nc1n[nH]c2nnc(-c3ccccc3)cc12 [SB-517389],1
9,O=C(Nc1n[nH]c2nc(-c3ccco3)c(Br)cc12)c1ccc(CN2CCCC2)cc1.O=C(O)[C@H](O)[C@@H](O)C(=O)O [SB-742352],26
10,Nc1nc(-c2cccnc2)c(-c2ccnc3ccccc23)s1 [GW684083],18
11,c1ccc(-c2ccc3c(-c4ccnc(Nc5ccc6c(c5)OCCO6)n4)cnn3n2)cc1 [GW818941],21
12,Nc1nc(-c2ccc3c(N)n[nH]c3c2)cc(N2CCC[C@@H](C(=O)Nc3ccccc3)C2)n1.O=C(O)C(F)(F)F.O=C(O)C(F)(F)F [GSK2288359],25
13,COC(=O)c1cccc(NC(=O)NCCNc2ccnc(Nc3ccc(F)cc3)n2)c1 [GSK1379883],7
14,COC(=O)c1c(-c2ccccc2)c2cc(Cl)ccc2c(=O)n1Cc1ccc(S(C)(=O)=O)cc1,0
15,FC(F)(F)c1ccc(-c2cc(-c3c[nH]nc3-c3ccccn3)ccn2)cc1 [GW599550],2
16,COc1ccc(NC(=O)c2ccc(-c3cc(-c4nnc(C)o4)ccc3C)cc2)cc1 [GW595885],8
17,Cl.Cl.c1ccc(-c2cc3ccncc3cc2OC2CCNCC2)cc1 [GSK1122999],0
18,CS(=O)(=O)CCNCc1nc(-c2ccc3ncnc(Nc4ccc(OCc5cccc(F)c5)c(Cl)c4)c3c2)cs1.Cl [GW583340],0

row,Structure (SMILES),%Inh [%]
1,Cn1ccc2ncnc(Oc3ccc(NC(=O)Nc4cccnc4)c(Cl)c3)c21,0
2,Fc1cccc(COc2ccc(Nc3ncnc4sc(-c5ccc[nH]5)cc34)cc2Cl)c1 [GW707818],0
3,Cl.Cn1ccc(-c2cccc(Nc3ccnc4cc(-c5nccs5)ccc34)c2)n1 [GW525701],0
4,CS(=O)(=O)CCNCc1ccc(-c2ccc3ncnc(Nc4ccc(OCc5ccccc5)c(Cl)c4)c3c2)o1.Cl [GW574783],19
5,COc1ccc(Nc2nccc(N3CCC(NC(=O)Nc4ccc5c(c4)OCO5)C3)n2)cc1 (stereo not drawn) [GSK1379745],17
6,Fc1cccc(COc2ccc(Nc3ncnc4nn5ccccc5c34)cc2Cl)c1 [GW689066],8
7,Cc1ccc(O)cc1Nc1cc(C(F)(F)F)nc2ccc(-c3ccncc3)cc12 [GW630823],0
8,Cl.Fc1ccccc1COc1ccc(Nc2ncnc3ccc(-c4nnc(C(F)(F)F)o4)cc23)cc1Cl [GW424170],0
9,Clc1ccc(-c2cc(-c3c[nH]nc3-c3ccccn3)ccn2)cc1 [GW681251],0
10,C[C@H]1CC[C@@H](C(=O)Nc2ccccc2)CN1c1cc(-c2ccc3c(N)n[nH]c3c2)nc(N)n1 [GSK2283293],16
11,Oc1ccc2ncnc(Nc3ccc(OCc4ccccc4)cc3)c2c1 [GI262866],15
12,N#Cc1ccc(Oc2ccc(Nc3ncnc4cc[nH]c34)cc2Cl)cc1,0
13,CC(C)(C)c1ccc(-n2cnc3c(N)ncnc32)cc1 [SKF-97263],31
14,Cc1ccc(C)c(NC(=O)NCCNc2ccnc(Nc3ccc(F)cc3)n2)c1 [GSK1379878],0
15,CCn1c(-c2ccncc2)nc2cnccc21 [SB-735216],50
16,COc1ccc(NC(=O)Nc2ccc(C)c(-c3ccc(C(=O)Nc4ccncc4)cc3)c2)cc1 [GSK1398475],0
17,Clc1cc(Nc2ncnc3cc[nH]c23)ccc1OCc1ccccn1,19
